Source: PubChem BioAssay (Broad Institute)
PAX8 inh HTS = inhibitors of PAX8 transcriptional activity in RMG-I cells | RMG-I TPO-luciferase reporter, SteadyGlo, 24 h | inhibition, % at 12.6 µM | hit rate 1.2% among 360,000;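 active means mean replicate inhibition at least 60% with every replicate also reaching 60%; inconclusive means only one of the two criteria is met; inactive means mean below 60% and not all replicates reaching 60%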;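 further: luciferase light reporting Pax8 driven TPO promoter activity; plate controls were median of neutral control wells for no effect and mitoxantrone controls for full effect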
SIRT5 inh = inhibitors of human sirtuin-5 desuccinylase; hit rate 1.1% among 330,000; Purified SirT5, succinyl-peptide AMC, trypsin-coupled fluorescence; inhibition, % at 15 µM; Q9NXA8; AID 652115; in the data active means inhibition above about 15%; inconclusive means no clear call, values can overlap the other calls
Target sequence (Q9NXA8 whole entry, looked up): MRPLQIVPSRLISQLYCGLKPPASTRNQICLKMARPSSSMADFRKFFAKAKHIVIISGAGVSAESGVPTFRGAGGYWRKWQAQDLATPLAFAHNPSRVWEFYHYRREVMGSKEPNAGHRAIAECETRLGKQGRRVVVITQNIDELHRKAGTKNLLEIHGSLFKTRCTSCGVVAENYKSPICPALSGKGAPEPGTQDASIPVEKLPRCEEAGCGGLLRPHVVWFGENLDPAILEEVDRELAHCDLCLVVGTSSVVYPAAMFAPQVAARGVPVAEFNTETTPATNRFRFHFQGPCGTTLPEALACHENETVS
LGR2 inh = Drosophila LGR2 receptor signaling inhibition. inhibition, % at 9.99 µM. AID 720647. HEK293 LGR2, CRE-luciferase, bursicon-stimulated, 4 h. hit rate 0.35% among 380,000;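 active means drop in luminescence signal, shown as inhibition above about 50% in the replicate tests, limit read from the data, passing the limit was not always enough; inconclusive means probably only some replicates passing the limit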;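 further: agonist challenge used bursicon conditioned medium at about half maximal strength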
EWS-Fli inh = inhibitors of EWS/Fli oncoprotein transcriptional activity. A673 NR0B1-luciferase reporter, viability-normalised. inhibition, % at 12.6 µM. AID 651661. hit rate 0.67% among 350,000;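 active means mean inhibition of at least 50% after viability correction, with every replicate also passing that limit; inconclusive means mean reaches 50% but only one of two replicates passes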;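 further: firefly luciferase signal divided by Alamar Blue viability fluorescence both relative to DMSO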
rRNA inh HTS = inhibits bacterial ribosomal RNA function over humanized ribosomes. E. coli WT GFP vs humanized-ribosome RFP mutants, fluorescence, 24 h; active compounds read low; DMSO median 0, no signal -100. GFP signal change (wild-type ribosome), % (test concentration not listed). hit rate 1.6% among 350,000;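 active means significant combined selectivity score with lowered wild-type GFP, culture density cut under 30%, mutant RFP and density less affected; inactive means any of these conditions unmet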
PGC1a acetyl inh = lowers PGC1a acetylation signal in U2OS cells | inhibition, % at 15.6 µM | hit rate 0.17% among 350,000 | AlphaScreen anti-acetyl-lysine; with virally co-expressed GCN5 acetyltransferase;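 active means every replicate shows inhibition of at least 40%; inconclusive means mean inhibition at least 40% but some replicate below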;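 further: 0% = neutral control wells and 100% = positive control wells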
* hit, by the source's call. Compounds with a hit are over-represented: about 3.4% of the library has one in this group of screens.

What do the screens show for `CNC(=S)Nc1cc(S(=O)(=O)Nc2cc(Cl)ccc2Cl)ccc1N1CCCC1`?
PAX8 inh HTS: 15.6; SIRT5 inh: -4.1; LGR2 inh: 6.2; EWS-Fli inh: 6.2; rRNA inh HTS: -26.6*; PGC1a acetyl inh: 7.7

Results for Cc1ccc(-c2cnc3c(c2)C(=O)N([C@@H](C)CO)C[C@H](C)[C@H](CN(C)S(C)(=O)=O)O3)cc1 ?
PAX8 inh HTS: 3.4; LGR2 inh: -1.2; EWS-Fli inh: 12.8; rRNA inh HTS: 1.3; PGC1a acetyl inh: 5.2

What do the screens show for `COc1cc2nc(Nc3ccc(F)cc3)nc(N)c2cc1OC`?
PAX8 inh HTS: -52.4; SIRT5 inh: 0.1; LGR2 inh: -9.6; EWS-Fli inh: -22.3; rRNA inh HTS: -16.4*

What do the screens show for `CCNC(=O)C[C@@H]1CC[C@@H]2[C@H](COc3ccc(NC(=O)c4cc(C)on4)cc3C(=O)N2C)O1`?
PAX8 inh HTS: 9.9; SIRT5 inh: -2.3; LGR2 inh: -5.0; EWS-Fli inh: 15.2; rRNA inh HTS: 2.2; PGC1a acetyl inh: -5.9

What do the screens show for `CN(C)c1ccc2c(c1)[C@@H]1C[C@@H](CC(=O)NCc3ccc(-c4ccccc4)cc3)O[C@@H](CO)[C@@H]1O2`?
PAX8 inh HTS: 16.1; SIRT5 inh: -2.7; LGR2 inh: -19.2; EWS-Fli inh: 54.6*; rRNA inh HTS: -10.7; PGC1a acetyl inh: 3.2

What do the screens show for `COc1ccc(CN2C[C@H](C)[C@@H](OC)CN(C)C(=O)c3ccc(NC(=O)c4nc5ccccc5s4)cc3OC[C@H]2C)cc1`?
PAX8 inh HTS: 59.8; SIRT5 inh: 5.9; LGR2 inh: 1.4; EWS-Fli inh: 18.2; rRNA inh HTS: 1.6; PGC1a acetyl inh: -21.2

What do the screens show for `COCCn1nnnc1C(c1cccs1)N1CCN(c2cc(C)ccc2C)CC1` (stereo not given)?
LGR2 inh: 3.7; PGC1a acetyl inh: -6.2

What do the screens show for `COc1ccc(CCNC(=O)c2ccc3c(c2)OCCO3)cc1`?
PAX8 inh HTS: -135.2; SIRT5 inh: -3.0; EWS-Fli inh: -31.4; PGC1a acetyl inh: 3.6

Results for C[C@H](CO)N1C[C@H](C)[C@H](CN(C)S(=O)(=O)c2ccccc2)OCCCC[C@H](C)Oc2ccc(NS(=O)(=O)c3ccc(Cl)cc3)cc2C1=O ?
PAX8 inh HTS: 83.5*; SIRT5 inh: 15.1*; LGR2 inh: 19.7; EWS-Fli inh: 3.1; rRNA inh HTS: -2.0; PGC1a acetyl inh: -2.9

How did O=S(=O)(Nc1ccc(N2CCCCC2)cc1)c1ccc(F)cc1 do in these assays?
PAX8 inh HTS: -6.2; SIRT5 inh: -3.1; LGR2 inh: -24.7; EWS-Fli inh: 4.2; rRNA inh HTS: -36.2*; PGC1a acetyl inh: 4.0

How did O=C1C=CC2(O[C@H](c3ccccc3)[C@@H](c3ccccc3)O2)[C@H](Sc2ccccc2O)C1 do in these assays?
PAX8 inh HTS: 34.7; SIRT5 inh: -8.8; LGR2 inh: 98.7*; EWS-Fli inh: 68.0*; rRNA inh HTS: -12.2

What do the screens show for `Cn1nc(C(F)(F)F)c(-c2ccc(F)cc2)c1NC(=O)Nc1ccc(F)cc1`?
PAX8 inh HTS: 10.5; SIRT5 inh: 0.0; LGR2 inh: -6.6; EWS-Fli inh: 18.2; rRNA inh HTS: -30.2*; PGC1a acetyl inh: -13.4

What do the screens show for `COc1ccc(S(=O)(=O)Nc2ccc3c(c2)CC(=O)N([C@H](C)CO)C[C@H](C)[C@@H](CN(C)S(=O)(=O)c2ccc(C)cc2)O3)cc1`?
PAX8 inh HTS: 46.6; SIRT5 inh: 10.0; LGR2 inh: -6.1; EWS-Fli inh: 23.2; rRNA inh HTS: -3.2; PGC1a acetyl inh: 4.2

Results for CC(C)(C)OC(=O)[C@H](Cc1ccccc1)NC(=O)c1nc[nH]c1C(=O)NC1CCNCC1 ?
PAX8 inh HTS: -0.1; LGR2 inh: -0.3; EWS-Fli inh: 5.0; rRNA inh HTS: -1.7; PGC1a acetyl inh: 5.3

What do the screens show for `CC(C)NC(=O)N(C)C[C@@H]1OCCCC[C@@H](C)Oc2ccc(N(C)C)cc2C(=O)N([C@@H](C)CO)C[C@H]1C`?
PAX8 inh HTS: 7.1; SIRT5 inh: 2.9; LGR2 inh: -15.5; rRNA inh HTS: 6.3; PGC1a acetyl inh: -5.8

What do the screens show for `COc1ccccc1S(=O)(=O)N[C@H]1CC[C@H](CCNC(=O)C2CC2)O[C@@H]1CO`?
PAX8 inh HTS: -3.3; SIRT5 inh: -6.4; LGR2 inh: 0.5; EWS-Fli inh: -3.1; rRNA inh HTS: -0.2; PGC1a acetyl inh: 8.6

How did N#Cc1ccsc1NC(=O)CCS(=O)(=O)c1ccccc1 do in these assays?
PAX8 inh HTS: 64.1*; SIRT5 inh: -3.3; LGR2 inh: 4.2; EWS-Fli inh: -4.4; rRNA inh HTS: 12.3

How did COC(=O)CC1(C(=O)OC)Oc2ccc(Br)cc2C(=O)N1c1ccc(Br)cc1Cl (stereo not given) do in these assays?
PAX8 inh HTS: 26.9; SIRT5 inh: -5.8; LGR2 inh: 14.0; EWS-Fli inh: 10.9; rRNA inh HTS: -9.4

How did CN1CCN(CCC(=O)N/N=C/c2cc([N+](=O)[O-])ccc2OC(F)F)CC1 do in these assays?
PAX8 inh HTS: 0.2; SIRT5 inh: 22.6*; LGR2 inh: 8.7; EWS-Fli inh: 6.1; rRNA inh HTS: 5.0; PGC1a acetyl inh: 1.8

Results for O=C(NCC[C@@H]1CC[C@H](NS(=O)(=O)c2ccc(Cl)cc2)[C@@H](CO)O1)Nc1ccc(F)cc1 ?
PAX8 inh HTS: 7.3; SIRT5 inh: -1.7; LGR2 inh: 4.7; EWS-Fli inh: -14.3; rRNA inh HTS: -2.3

Results for Cc1ccc(CNC(=O)CCNS(=O)(=O)c2ccc3c(c2)c(=O)n(C)c(=O)n3C)cc1 ?
PGC1a acetyl inh: 3.8

What do the screens show for `O=C(Nc1ccccn1)c1ccc(C(=O)c2ccccc2)cc1`?
PAX8 inh HTS: -221.3; SIRT5 inh: -0.2; LGR2 inh: -62.4; EWS-Fli inh: -81.8; rRNA inh HTS: -8.6; PGC1a acetyl inh: 7.6

Results for O=C(NNC(=O)c1ccc2ccccc2c1)c1cccc(F)c1 ?
PAX8 inh HTS: -46.1; LGR2 inh: -31.9; EWS-Fli inh: -14.4; rRNA inh HTS: -5.1; PGC1a acetyl inh: -7.9

What do the screens show for `COC(=O)[C@H](Cc1ccccc1)NC(=O)Cn1cnc(C(=O)Nc2ccc(C)c(C)c2)n1`?
PAX8 inh HTS: 2.8; SIRT5 inh: 0.1; LGR2 inh: -18.4; EWS-Fli inh: -6.0; rRNA inh HTS: 3.9; PGC1a acetyl inh: -0.6

How did O=C(C[C@@H]1CC[C@H]2[C@@H](COC[C@@H](O)CN2Cc2ccccc2F)O1)N[C@@H]1CCN(Cc2ccccc2)C1 do in these assays?
PAX8 inh HTS: 12.6; SIRT5 inh: -1.7; LGR2 inh: 10.8; EWS-Fli inh: -6.7; rRNA inh HTS: -2.6; PGC1a acetyl inh: 1.2

What do the screens show for `C[C@@H]1CCCCO[C@@H](CN(C)S(=O)(=O)c2ccc(Cl)cc2)[C@H](C)CN([C@H](C)CO)C(=O)c2cc(N(C)C)ccc2O1`?
PAX8 inh HTS: 33.2; SIRT5 inh: -0.9; LGR2 inh: -8.1; EWS-Fli inh: -4.5; rRNA inh HTS: -2.5; PGC1a acetyl inh: -36.2

Results for CCCN1C[C@H](C)[C@H](OC)CN(C)C(=O)c2cc(NC(=O)c3ccc(F)cc3)ccc2OC[C@H]1C ?
SIRT5 inh: 16.2*; LGR2 inh: 2.9; EWS-Fli inh: 8.3; rRNA inh HTS: -0.1; PGC1a acetyl inh: -1.0
